# Results reported in PubChem BioAssay.
# Active and inactive are the calls of the source.
# Assays:
# [1] = optical density shifts of acrAB sulA E. coli – strain DRC41, OD650, 48 h, E. coli filamentation inducer project, primary screen (AID 1152); conditions: higher = more signal, called active from +8 up or from −8 down;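 also: E. coli MC1000 strain DRC41 lacking acrAB efflux pump and sulA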
# [2] = probe aLefty1 binding on compound microarray – biochemical, small-molecule microarray, 635/667 nm fluorescence, primary screen (AID 1153); conditions: higher = more signal;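 also: score merges spot fluorescence with signal-to-noise ratio from the scanned slide images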
# [3] = plasmodial surface anion channel blockers, osmotic lysis – cell-based, P. falciparum Indochina, OD700, 1 h, primary screen (AID 1154); conditions: P. falciparum Indochina infected RBC osmotic lysis, higher = more signal, called active from +8 up or from −8 down
# [4] = plasmodial surface anion channel blockers, osmotic lysis – cell-based, P. falciparum Indochina, OD700, 2 h, primary screen (AID 1155);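 also: lysis reports solute entry through the parasite surface anion channel PSAC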; conditions: P. falciparum Indochina infected erythrocytes, higher = more signal, called active from +8 up or from −8 down
# [5] = changes in parasitized red cell lysis, either direction – P. falciparum Indochina, OD700, 3 h, PSAC antagonist project, primary screen (AID 1156); conditions: P. falciparum-infected erythrocytes, osmotic lysis, higher = more signal, called active from +8 up or from −8 down
# [6] = plasmodial surface anion channel blockers, osmotic lysis – cell-based, P. falciparum Indochina, OD700, 18 h, primary screen (AID 1157); conditions: P. falciparum Indochina infected erythrocytes, osmotic lysis OD700, 18 h; higher = more signal, called active from +8 up or from −8 down
# [7] = S6 kinase pathway phospho-S6 level changes – cell-based, A549, cytoblot, luminescence, serum-stimulated, primary screen (AID 1158); conditions: 5 h, higher = more signal;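 also: serum-stimulated A549 lung adenocarcinoma cells; signal is phosphorylated S6 detected by cytoblot immunostaining with HRP secondary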
# [8] = molecular target: NADPH oxidase 2 (Homo sapiens) (UniProt P04839); assay: compounds shifting NOX2 Amplex Red fluorescence – cell-based, HEK293-NOX2, PMA-stimulated, NOX inhibitor project, primary screen (AID 1159); conditions: 45 min, higher = more signal, called active from +8 up or from −8 down; also: test concentration not given here
# [9] = molecular target: NADPH oxidase 4 (Homo sapiens) (UniProt Q9NPH5); assay: compounds shifting NOX4 Amplex Red fluorescence – cell-based, HEK293-NOX4, tetracycline-induced, NOX inhibitor project, primary screen (AID 1160); conditions: HEK293-NOX4, Amplex Red H2O2 fluorescence, 45 min; higher = more signal, called active from +8 up or from −8 down
# [10] = molecular target: NADPH oxidase 5 (Homo sapiens) (UniProt Q96PH1); assay: compounds shifting NOX5 Amplex Red fluorescence – cell-based, HEK293-NOX5, NOX inhibitor project, primary screen (AID 1161); conditions: HEK293-NOX5, ionomycin, 45 min, higher = more signal
# [11] = compound effects on lung adenocarcinoma cell viability – A549, calcein-AM fluorescence, 48 h, basal, profiling panel (AID 1162); conditions: higher = more signal; also: test concentration not given here
# [12] = compound effects on differentiated 3T3-L1 adipocyte viability – cell-based, 3T3-L1 adipocytes, calcein-AM fluorescence, 48 h, basal, profiling panel (AID 1163); conditions: 3T3-L1 adipocytes viability, higher = more signal; also: test concentration not given here
# [13] = compound effects on hepatocellular carcinoma cell viability – HepG2, calcein-AM fluorescence, 48 h, basal, profiling panel (AID 1164); conditions: higher = more signal; also: test concentration not given here
# [14] = compound effects on multiple myeloma cell viability – MM1S, calcein-AM fluorescence, 48 h, basal, profiling panel (AID 1165); conditions: higher = more signal; also: test concentration not given here
# [15] = calcein-AM signal in unstimulated myeloma cells – cell-based, calcein-AM fluorescence, 48 h, PK04 Diversity Set, profiling panel (AID 1166); conditions: RPMI8226 myeloma viability, higher = more signal;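 also: cells grown under basal conditions without added stimulus; test concentration not given here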
# [16] = JC-1 mitochondrial signal, unstimulated HepG2 cells – cell-based, JC-1 fluorescence, 24 h, 100 nL compound, profiling panel (AID 1167); conditions: HepG2 mitochondrial potential, higher = more signal; also: test concentration not given here
# [17] = JC-1 mitochondrial signal, unstimulated adipocytes – cell-based, JC-1 fluorescence, 3T3-L1 adipocytes, 24 h, 100 nL compound, profiling panel (AID 1168); conditions: JC-1 mitochondrial fluorescence, higher = more signal, called active from +8 up or from −8 down; also: test concentration not given here
# [18] = JC-1 mitochondrial signal, unstimulated myeloma cells – cell-based, JC-1 fluorescence, RPMI8226, 24 h, 100 nL compound, profiling panel (AID 1169); conditions: JC-1 mitochondrial potential fluorescence, higher = more signal; also: test concentration not given here
# [19] = JC-1 mitochondrial signal, unstimulated MM1S myeloma – cell-based, JC-1 fluorescence, 24 h, 100 nL compound, profiling panel (AID 1170); conditions: MM1S mitochondrial potential, higher = more signal; also: test concentration not given here
# [20] = resazurin metabolic signal in A549 cells – cell-based, resazurin fluorescence, 24 h, PK04 Diversity Set, profiling panel (AID 1171); conditions: A549 viability, higher = more signal, called active from +8 up or from −8 down; also: test concentration not given here
# Chain of NADPH oxidase 4 (Homo sapiens) (Q9NPH5 whole entry, looked up): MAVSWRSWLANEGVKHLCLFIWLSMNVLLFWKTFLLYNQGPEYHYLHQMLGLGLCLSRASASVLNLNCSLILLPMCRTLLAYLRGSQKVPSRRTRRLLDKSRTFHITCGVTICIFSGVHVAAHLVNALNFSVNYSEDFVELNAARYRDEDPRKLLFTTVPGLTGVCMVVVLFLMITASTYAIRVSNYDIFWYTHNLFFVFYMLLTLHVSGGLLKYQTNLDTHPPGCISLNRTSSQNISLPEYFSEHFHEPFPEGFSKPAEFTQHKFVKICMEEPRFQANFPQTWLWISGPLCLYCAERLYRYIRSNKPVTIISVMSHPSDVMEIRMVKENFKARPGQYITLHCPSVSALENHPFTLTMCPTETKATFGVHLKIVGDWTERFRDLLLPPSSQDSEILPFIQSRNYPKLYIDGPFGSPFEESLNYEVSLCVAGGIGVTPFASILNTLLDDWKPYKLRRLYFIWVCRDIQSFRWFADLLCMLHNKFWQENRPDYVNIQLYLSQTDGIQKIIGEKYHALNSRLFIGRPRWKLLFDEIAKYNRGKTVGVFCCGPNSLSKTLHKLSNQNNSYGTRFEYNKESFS
# Chain of NADPH oxidase 2 (Homo sapiens) (P04839 whole entry, looked up): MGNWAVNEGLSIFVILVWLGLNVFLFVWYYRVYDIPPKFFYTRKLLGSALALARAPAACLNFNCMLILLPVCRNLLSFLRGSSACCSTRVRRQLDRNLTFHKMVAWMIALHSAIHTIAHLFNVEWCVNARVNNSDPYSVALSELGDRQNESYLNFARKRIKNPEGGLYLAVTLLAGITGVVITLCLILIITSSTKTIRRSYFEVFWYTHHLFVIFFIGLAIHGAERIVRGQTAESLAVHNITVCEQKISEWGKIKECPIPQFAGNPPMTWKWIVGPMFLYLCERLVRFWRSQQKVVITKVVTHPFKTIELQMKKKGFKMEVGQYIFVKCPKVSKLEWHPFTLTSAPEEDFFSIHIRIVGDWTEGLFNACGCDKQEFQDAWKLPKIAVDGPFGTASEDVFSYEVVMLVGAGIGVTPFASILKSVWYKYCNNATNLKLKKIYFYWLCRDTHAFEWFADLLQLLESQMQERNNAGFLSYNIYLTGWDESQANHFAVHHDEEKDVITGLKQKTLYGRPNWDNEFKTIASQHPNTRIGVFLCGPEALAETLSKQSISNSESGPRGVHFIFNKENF
# Chain of NADPH oxidase 5 (Homo sapiens) (Q96PH1 whole entry, looked up): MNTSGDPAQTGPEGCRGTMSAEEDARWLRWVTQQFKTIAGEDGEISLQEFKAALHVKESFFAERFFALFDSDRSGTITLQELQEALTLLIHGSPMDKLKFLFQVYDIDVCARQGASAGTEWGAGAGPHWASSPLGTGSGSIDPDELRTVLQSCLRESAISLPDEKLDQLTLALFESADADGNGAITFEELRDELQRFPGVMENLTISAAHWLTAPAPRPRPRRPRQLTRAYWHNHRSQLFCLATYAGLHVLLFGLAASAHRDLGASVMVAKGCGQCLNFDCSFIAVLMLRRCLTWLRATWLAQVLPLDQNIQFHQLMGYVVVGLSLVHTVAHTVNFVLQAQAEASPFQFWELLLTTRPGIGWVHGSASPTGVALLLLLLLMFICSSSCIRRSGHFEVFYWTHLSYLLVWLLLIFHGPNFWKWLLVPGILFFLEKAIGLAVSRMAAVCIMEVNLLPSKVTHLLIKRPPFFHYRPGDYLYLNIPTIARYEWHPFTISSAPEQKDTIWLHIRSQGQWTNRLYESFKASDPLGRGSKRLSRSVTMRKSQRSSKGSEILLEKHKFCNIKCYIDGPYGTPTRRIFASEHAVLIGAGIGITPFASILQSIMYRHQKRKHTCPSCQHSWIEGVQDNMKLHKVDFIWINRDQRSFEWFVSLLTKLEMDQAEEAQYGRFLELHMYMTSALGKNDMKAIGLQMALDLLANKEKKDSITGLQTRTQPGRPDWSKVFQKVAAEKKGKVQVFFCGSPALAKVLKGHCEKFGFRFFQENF
SMILES,z-score [1],composite z-score [2],z-score [3],z-score [4],z-score [5],z-score [6],z-score [7],z-score [8],z-score [9],z-score [10],z-score [11],z-score [12],z-score [13],z-score [14],z-score [15],z-score [16],z-score [17],z-score [18],z-score [19],z-score [20]
CC1=C([C@H](O)CCc2ccccc2)[C@H](CO)[C@@H]2C(=O)N(Cc3ccccc3)C(=O)[C@@H]2C1,1.85 (inactive),-0.147,5.86 (inactive),0.759 (inactive),0.695 (inactive),0.5 (inactive),0.663,-0.0572 (inactive),0.16 (inactive),-0.798,-0.286,-0.0776,-0.352,-0.0162,0.445,0.567,0.714 (inactive),0.331,-1.5,0.76 (inactive)
CCC(=O)[C@]12O[C@@]3([C@@H]4C(=O)OCC[C@@H]41)N(Cc1ccccc1)C(C)=C(C(=O)OC)[C@@H](c1ccccc1)N3C2=O,0.57 (inactive),-0.243,0.34 (inactive),-1.22 (inactive),0.573 (inactive),-1.74 (inactive),0.21,1.2 (inactive),0.785 (inactive),0.538,0.997,0.873,-0.356,0.0552,1.08,0.499,0.995 (inactive),-0.752,-0.226,0.26 (inactive)
C=CCN1C(=O)[C@]2(O[C@H](CCn3cc(CCO)nn3)[C@@H]([Si](C)(C)c3ccc(OC)cc3)[C@@H]2C)c2cc(NC(=O)c3ccc(OC)cc3)ccc21,1.24 (inactive),0.13,11.3 (active),-0.0473 (inactive),0.715 (inactive),-1.36 (inactive),0.173,0.891 (inactive),1.28 (inactive),0.385,-0.423,0.727,-0.792,-2.7,-4.31,3.04,1.61 (inactive),-1.09,0.122,-2.65 (inactive)
O=C1O[C@H](c2ccccc2)[C@H](c2ccccc2)N2[C@H]1[C@@H](C(=O)Nc1nc3ccccc3s1)[C@]1(C(=O)Nc3ccc(C#CC4(O)CCCCCC4)cc31)[C@H]2c1ccc(O)cc1,-1.07 (inactive),0.308,0.797 (inactive),1.57 (inactive),0.315 (inactive),1.38 (inactive),-0.0907,1.03 (inactive),-0.14 (inactive),0.842,-0.0457,0.6,-0.0827,-2.98,-4.08,-3.62,-2.4 (inactive),-1.14,-0.676,-0.318 (inactive)
CO[C@@H]1COC(=O)[C@H](C)NC(=O)CC=C[C@@H](C)[C@H](NS(=O)(=O)c2ccc(C)cc2)COC(=O)CC=C[C@@H]1C,0.117 (inactive),-0.15,-0.697 (inactive),-0.207 (inactive),0.0724 (inactive),-0.0387 (inactive),0.225,0.564 (inactive),0.661 (inactive),0.661,0.286,0.624,0.129,0.287,-0.0803,0.596,0.523 (inactive),-0.296,0.203,0.589 (inactive)
CCOC(=O)C[C@H]1[C@H](OC(=O)c2cc3ccccc3oc2=O)[C@@H](NC(=O)C2CCCCC2)c2cc(OCCCO)ccc2N1C(=O)c1ccc2ccccc2n1,-0.836 (inactive),-0.0547,4.81 (inactive),0.491 (inactive),0.499 (inactive),0.549 (inactive),-0.725,2.44 (inactive),1.52 (inactive),0.451,-0.133,0.536,0.312,0.0733,-0.253,0.0115,-0.734 (inactive),0.322,-0.166,0.164 (inactive)
O=C1O[C@@H](c2ccccc2)[C@@H](c2ccccc2)N2[C@@H](c3ccc(O)cc3)[C@]3(C(=O)Nc4ccccc43)[C@@H](C(=O)N3CCN(c4ncccn4)CC3)[C@H]12,3.11 (inactive),-0.263,2.76 (inactive),-0.363 (inactive),0.541 (inactive),-1.54 (inactive),2.51,0.142 (inactive),-0.0244 (inactive),1.51,0.661,-0.957,1.15,-1.16,-1.77,-0.235,1.72 (inactive),-0.455,-0.618,-0.133 (inactive)
CCOC(=O)C1=CCC(c2cccc3ccccc23)N(S(=O)(=O)c2ccc(C)cc2)C1 (stereo not given),-0.894 (inactive),0.071,1.49 (inactive),0.902 (inactive),-1.54 (inactive),0.411 (inactive),-0.415,1.42 (inactive),1.17 (inactive),1.49,-0.989,-1,-0.106,-0.0257,0.291,1.98,-0.759 (inactive),-0.498,-1.64,-0.658 (inactive)
CCCN1C(=O)[C@@]2(CCS(=O)(=O)c3ccccc3)N=C(c3ccc(OCCCO)cc3)O[C@H]2c2ccccc21,0.33 (inactive),0.498,34.1 (active),32.4 (active),1.93 (inactive),3.19 (inactive),0.43,-2.38 (inactive),-0.683 (inactive),-1.74,-1.3,2.41,-0.64,-0.454,-3.68,0.241,0.535 (inactive),-1.31,-0.148,-1.33 (inactive)
CC(C)NC(=O)[C@@]1(Cc2ccccc2I)c2ccccc2C(=O)N(C2CCCCC2)[C@H]1c1ccc(CO)cc1,0.151 (inactive),0.149,7.99 (inactive),1.13 (inactive),3.67 (inactive),1.28 (inactive),0.274,0.988 (inactive),-1.77 (inactive),-1.42,0.377,0.967,-0.476,-0.533,-3.89,1.54,-0.68 (inactive),-0.941,-1.36,0.778 (inactive)
O=C1O[C@H](c2ccccc2)[C@H](c2ccccc2)N2[C@H]1[C@@H](C(=O)Nc1nc3ccccc3s1)[C@]1(C(=O)Nc3ccc(C#CC4=CCCCC4)cc31)[C@H]2c1ccccc1OCCO,-0.485 (inactive),0.179,1.96 (inactive),2.21 (inactive),0.344 (inactive),1.41 (inactive),-0.0532,0.76 (inactive),0.195 (inactive),0.963,-0.639,0.313,-0.557,-1.63,-1.07,-2.86,-1.06 (inactive),-0.798,-1.46,-0.893 (inactive)
CC1CC/C=C\[C@H]2OC34C=CCN(Cn5nnc6ccccc65)C(=O)[C@H]3N(C(C)CO)C(=O)[C@@H]4C2C(=O)O1 (stereo not given in full),0.0838 (inactive),-0.204,2.25 (inactive),0.974 (inactive),1.03 (inactive),0.477 (inactive),0.0801,0.963 (inactive),0.173 (inactive),1.79,0.151,-0.14,0.203,0.835,0.182,0.236,-0.087 (inactive),0.128,-0.731,0.0113 (inactive)
COCC(=C=CC[C@H](O)c1ccc(OCCO)cc1)C[C@H](O)c1ccccn1,1.36 (inactive),-0.194,8.89 (active),0.989 (inactive),0.938 (inactive),0.48 (inactive),-0.324,2.36 (inactive),1.71 (inactive),1.32,0.905,-0.518,0.0126,0.682,0.237,1.79,1.09 (inactive),-0.145,-0.116,1.02 (inactive)
Cc1ccc(N2C(=O)c3ccccc3[C@](C)(C(=O)O)[C@@H]2c2ccc(CO)cc2)nc1,1.47 (inactive),-0.147,0.703 (inactive),-0.228 (inactive),-0.0241 (inactive),-0.211 (inactive),0.283,0.775 (inactive),-0.975 (inactive),-0.457,0.0643,0.937,-0.0479,-0.231,0.614,0.521,0.23 (inactive),-0.167,0.25,0.755 (inactive)
COCCOC(=O)N1C(=O)[C@@]2(c3cc(C#CCCO)ccc31)[C@H](c1ccc(O)cc1)N1[C@H](c3ccccc3)[C@H](c3ccccc3)OC(=O)[C@H]1[C@@H]2C(=O)Nc1nc2ccccc2s1,1.45 (inactive),0.345,2.22 (inactive),1.59 (inactive),0.577 (inactive),1.73 (inactive),0.897,0.928 (inactive),-0.161 (inactive),1.21,0.615,1.62,-0.425,-0.24,-1.53,-3.45,-2.22 (inactive),-0.684,-1.11,-0.192 (inactive)
CO[C@H]1O[C@H](CO)[C@@H](OC(=O)Nc2ccc3c(c2)OCO3)[C@H](OC(=O)Nc2ccccc2)[C@@H]1OC(=O)Nc1ccccc1,-1.51 (inactive),0.121,7.77 (inactive),0.903 (inactive),-0.33 (inactive),0.717 (inactive),0.342,1.07 (inactive),-0.393 (inactive),-0.675,-0.279,-0.0955,-1.27,-2,-1.66,-1.17,0.157 (inactive),-0.611,-0.191,-1.57 (inactive)
C=CC[C@]1(C(=O)O)N=C(c2ccc(OCCCO)cc2)O[C@H]1c1ccccc1,1.14 (inactive),-0.0984,11.7 (active),0.66 (inactive),0.211 (inactive),0.198 (inactive),0.663,-0.343 (inactive),0.388 (inactive),1.22,0.0248,1.88,0.0696,-0.394,-0.512,0.801,0.0186 (inactive),-0.755,1.29,0.692 (inactive)
C=CC[C@@]1(C(=O)NCC(O)CO)N=C(c2ccc(OCCCO)cc2)O[C@@H]1c1ccccc1CN=[N+]=[N-] (stereo not given in full),1.39 (inactive),0.129,24.9 (active),9.51 (active),1.99 (inactive),1.25 (inactive),0.281,-0.424 (inactive),0.495 (inactive),-0.927,2.22,0.0076,0.816,0.92,0.0295,1.41,1.62 (inactive),-0.153,-0.873,0.047 (inactive)
